Source: PubChem BioAssay
HCV inhibitor = HCV inhibition | Huh7.5.1 HCVcc-Cre infection, luciferase reporter, 44 h | Potency, µM (titrated, usually from 41.8 µM), for inactives: top-dose activity change, negative = inhibition, most hits filed as inhibitors | hit rate 3.4% among 340,000; also: potency is read from the fitted curve at half-maximal effect; % is scaled to controls: 0 for no effect and ±100 for the full control effect
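HCVcc-Cre virus at an moi near 0.5 was added right after compound to cells cultured 4 h from seeding (1,000 cells/well). Luciferase activity was determined 44 h later, 15 min after substrate addition at RT.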
Pf growth 96h = inhibits malaria parasite growth, 96 h; P. falciparum luciferase reporter growth, 96 h; Potency, µM (top dose mostly 28.7 µM), for inactives: at the top dose activity change, negative = inhibition, actives largely listed as inhibitors; hit rate 6.9% among 320,000; AID 504834; also: potency is read from the fitted curve at half-maximal effect; % is scaled to controls: 0 for no effect and ±100 for the full control effect
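Readout is luminescence from an integrated firefly luciferase in P. falciparum. Red cells, 2% hematocrit and 0.05% parasitemia final, were cultured with compound through two parasite generations (96 hours) at 37 C, 5% CO2.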
Shiga toxin inh = blocks Shiga toxin action in Vero cells; inhibition, % at 38.7 µM; hit rate 9.2% among 290,000; Vero cells, Shiga toxin protein synthesis inhibition reporter; AID 2315; in the data active = inhibition mostly above about 28%, no sharp cut-off; inactive = mostly below about 43%; also: 0% is about no effect
HCMV inh = human cytomegalovirus inhibition; activity change, negative = inhibition, % at 57.5 µM; AID 1259415; HFF cells, HCMV-luciferase reporter, 72 h; hits give low values; hit rate 4.5% among 410,000; in the data active = activity change below about -60%; inconclusive = no clear call, values can overlap the other calls; inactive = above about -39%; also: % is scaled to controls: 0 for no effect and ±100 for the full control effect
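HFF cells seeded 16 h at 37C, treated with compounds, infected with luciferase-reporter HCMV at MOI 1 PFU/cell; luciferase read at 72 h post infection, normalized to buffer-only and Salinomycin controls.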
Pf growth 48h = inhibits P. falciparum growth in the first generation, 48 h | P. falciparum luciferase growth in erythrocytes, 48 h | Potency, µM (top dose mostly 28.7 µM), inactives show top-dose activity change, negative = inhibition, most hits filed as inhibitors | hit rate 5.9% among 310,000; also: potency is read from the fitted curve at half-maximal effect; % is scaled to controls: 0 for no effect and ±100 for the full control effect
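Compounds are pin-transferred into medium, infected erythrocytes (2% hematocrit, 0.1% parasitemia final) are added, and plates sit one parasite generation at 37 C in 5% CO2. Detection reagent is then added and luminescence measured.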
CHX counter = counter-screen for Shiga toxin inhibitors: cycloheximide protein synthesis inhibition. cell reporter, cycloheximide protein synthesis inhibition counterscreen. max response, %. hit rate 12% among 300,000; in the data active = max response mostly above about 13%, no sharp cut-off; inactive = mostly below about 14%; also: read at 38.3 µM for the half of the compounds with a filed dose; 0% is about no effect
An asterisk follows results filed as active; u = inconclusive; x = no result given; [ ] = remark or other dose. An excerpt weighted towards active compounds, which were near 21% of everything screened. Unless noted, calls follow the shape of the dose curve; as a rule, active = well fitted inhibition curve with a large enough effect; inconclusive = small, poorly fitted or top-dose-only effect, or another doubt; inactive = no such curve, though single readings can be large or run the other way.

SMILES | HCV inhibitor | Pf growth 96h | Shiga toxin inh | HCMV inh | Pf growth 48h | CHX counter
CCN(CC)CC1CCCCN1CC(=O)N1c2ccccc2C(=O)Nc2cccnc21 (stereo not drawn) | x | -21% | -5 | x | -9% | -4
Cc1ccc(C(=O)NCC(=O)NCc2ccc(Cl)cc2)s1 | -10% | x | x | 15 | x | x
Cc1cc(-c2csc(N)n2)c(C)n1C | -21% | 10µM* | 24 | -7 | x | 6
CCCc1cc(=O)n2c(nc3ccccc32)[nH]1 | -18% | x | 37 | 54 | u | 18*
O=C(NNC(=S)NC(=O)c1ccco1)c1ccc(F)cc1 | 5% | u | 17 | 39 | u | 10*
CN(C(=O)c1ccc2c(Cl)c3c(nc2c1)CCC3)c1ccccc1 | -21% | u | 94* | -12 | 96% | 45*
O=C(Nc1cccnc1)c1cc(-c2ccc(Br)cc2)on1 | 11% | 1% | 42* | -12 | 33% | 20*
CCOC(=O)C1CCN(c2cc(=O)n(-c3ccccc3Cl)c(=O)[nH]2)CC1 | 21% | 13% | -3 | -13 | 1.9µM* | -3
O=C(NC1CCCC1)c1cc(COc2ccc3ncccc3c2)on1 | 3.5µM* | -6% | -8 | x | -20% | -3
CCC(=O)Nc1ccc(S(=O)(=O)Nc2c(C)nc3nc[nH]n3c2=O)cc1 | 28% | 10µM* | 3 | 24 | -6% | -10
Cc1csc(=Nc2ccccc2)n1Cc1ccco1 | 11% | -4% | 31 | -10 | 19% | 29*
C[C@H](NC(=O)c1nc[nH]c1C(=O)NCc1ccc(CNC(=O)OC(C)(C)C)cc1)C(=O)OC(C)(C)C | u | 1.3µM* | 9 | 18 | u | 12
COc1ccccc1CNC(=O)COC(=O)COc1ccccc1F | -1% | -14% | x | -4 | 17% | x
COc1ccc2c3c([nH]c2c1)C1CC2C(CC(O)C(OC)C2C(=O)O)CN1CC3 (stereo not drawn) | 11% | 3.7µM* | 14 | 17 | 9.3µM* | 5
COc1ccc2c(COC(=O)CNS(=O)(=O)c3ccccc3)cc(=O)oc2c1 | -11% | x | x | 63 | x | x
COCCCc1cc(F)c(S(=O)(=O)N2CCN(S(=O)(=O)c3ccc4c(c3)OCCO4)CC2)cc1F | x | x | -2 | x | x | -1
O=C(NCC1CCCO1)c1ccc([N+](=O)[O-])s1 (stereo not drawn) | u | u | -2 | -31 | u | -3
COc1ccccc1C1/C(=C(\O)c2ccc3c(c2)OCCO3)C(=O)C(=O)N1Cc1cccnc1 (stereo not drawn) | -2% | 8% | -3 | 7 | 17% | 13
COc1cc(/C=N/NC(=O)c2cncc(Br)c2)cc([N+](=O)[O-])c1O | 5% | u | 2 | -28 | u | 0
Nc1c(Br)cc2c3c(cccc13)-c1ccccc1-2 | 2.8µM* | x | x | -33 | x | x
COc1cccc(CN2CCNC(=O)C2CC(=O)NCc2cn3cccc(C)c3n2)c1OC (stereo not drawn) | 5% | 20% | -7 | -26 | -16% | 11
CCn1c2ccccc2c2nnc(SCC(=O)Nc3c(C)n(C)n(-c4ccccc4)c3=O)nc21 | -27% | 12µM* | -26 | -21 | u | -4
CC1CC(C)CN(S(=O)(=O)c2ccc3c(c2)oc(=O)n3CC(=O)NCc2cccnc2)C1 (stereo not drawn) | -16% | 10µM* | -13 | -36 | u | -2
O=C(O)CCn1cnc2onc(-c3ccccc3Cl)c2c1=O | x | x | x | 12 | x | x
CCSCc1nnc(SCC(=O)Nc2nc(C)cs2)n1C | x | 16% | -2 | 2 | -1% | 0
SMILES | HCV inhibitor | Pf growth 96h | Shiga toxin inh | HCMV inh | Pf growth 48h | CHX counter
Clc1ccccc1CN(Cc1ccccc1)C(c1cccs1)c1nnnn1C1CCCC1 (stereo not drawn) | u | u | -1 | u | u | 7
CCOC(=O)c1[nH]c(C)c(C(=O)NCC2CCCO2)c1C (stereo not drawn) | 20% | 1% | -3 | 22 | 19% | -3
CCCCNS(=O)(=O)c1ccc(S(=O)(=O)NCc2ccncc2)cc1 | 10µM* | -28% | -3 | -72* | 2% | -3
CC(CC(=O)O)CC(=O)Nc1nncs1 (stereo not drawn) | 10% | 26% | -10 | -20 | 19% | -1
COc1ccc(NC(=O)c2ccc(Cl)c(NC(=O)c3ccncc3)c2)cc1 | x | 0% | -4 | x | 8% | 5
CC1(C(=O)NS(=O)(=O)c2ccc(F)cc2F)CCN1C(=O)Cc1cc(F)ccc1F (stereo not drawn) | x | x | x | -10 | x | x
COc1ccc(C(=O)Nc2ccc(-c3cn4ccsc4n3)cc2)cc1S(=O)(=O)N1CCOCC1 | -18% | 0.33µM* | 26 | -39 | u | -5
CC(=O)N1CCN(c2ccc(NC(=O)c3ccccc3C)cc2)CC1 | 8% | -4% | 4 | 43 | 30% | 10*
O=C(c1ccc(CSc2ccc(Cl)cc2)cc1)N1CCCC1 | u | 3% | 61* | -63* | 4%[5.75 µM] | 23
COc1cccc(C(=O)OC(C)CN2CCCC2)c1 (stereo not drawn) | 0% | 4.1µM* | -13 | 35 | -4% | -3
O=c1[nH]c2ccccc2nc1/C=C/c1ccc(F)cc1 | u | 66%[5.75 µM] | 73* | 80 | 255% | 37*
Cc1cc(NC(=O)CN(c2cccc(C)c2C)S(=O)(=O)c2ccccc2)ccc1Br | x | x | x | -68* | x | x
O=C(NCC12CC3CC(CC(C3)C1)C2)c1cc2nc(-c3ccc(Cl)cc3)cc(C(F)(F)F)n2n1 | x | x | x | 12 | x | x
O=C(Cn1c(=O)cnc2ccccc21)Nc1cccc(S(=O)(=O)N2CCOCC2)c1 | -3% | u | x | 0 | -21% | x
Nc1nc2c(C(=O)N3CCOCC3)nnn2c2ccccc12 | 7% | 267% | 60* | 89 | 236% | 21*
ONC(=Nc1ccc(Cl)cc1)c1ccc(Cl)cc1 | 12% | 106% | -1 | 23 | 70% | 11
O=C(COc1ccc(F)cc1)Nc1ccccc1C(=O)OCc1cc(=O)n2nc(C3CC3)sc2n1 | x | x | x | 30 | x | x
COc1ccc(-c2oc(/N=C/N3CCOCC3)c(C#N)c2-c2ccc(OC)cc2)cc1 | u | x | 14 | -7 | 6.6µM* | -5
CCC(=O)Nc1cccc(C2=NN(c3ccccc3)C(c3ccc(OC)cc3)C2)c1 (stereo not drawn) | u | 13µM* | -15 | -36 | u | 2
COc1ccccc1NC(=O)N1CCCC1C(=O)NCCc1ccccc1 (stereo not drawn) | 4% | u | -16 | 27 | -10% | 1
CC(=O)c1cc2c(cc1NC(=O)CCc1ccccc1)OCO2 | u | 18% | 4 | 5 | 4% | 24*
Oc1ccccc1Nc1nc(-c2ccccc2)c2cc(Cl)ccc2n1 | x | x | x | -27 | x | x
CC(C)(C)OC(=O)CNC(=O)c1nc[nH]c1C(=O)NCc1ccc(CNC(=O)OC(C)(C)C)cc1 | u | 81% | -2 | 46 | u | -2
COc1ccccc1/C=C/C(=O)c1c2c(c(C)[nH]c1=O)CCCC2 | x | u | 23 | -109* | u | 9
